Records with an inconclusive call do not appear. A number with no mark means an inactive call. The source made the active and inactive calls. Calls come from the whole dose curve; as a rule, active = well fitted inhibition curve with a large enough effect; inconclusive = small, poorly fitted or top-dose-only effect; inactive = no such curve, though single readings can be large or run the other way.
Potency is the fitted concentration of half-maximal effect.

The nature of the test: BET inhibitor-based combinations targeting novel dependencies in MECOM-rearranged (r) AML: SET-2 cell line (AID 2202231).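 For viability: plate controls were DMSO treated cells for no effect and wells without cells for full effect.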 Note: nearly all actives have a fitted effect of over 35% in size. The settings on record: SET-2 AML cells viability, CellTiter-Glo luminescence, 48 h; viability: stronger effect = lower value, series mostly up to about 46 µM. In a few lines:
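500 cells/well; 11-pt dose curve; 48 h, standard incubator; CellTiter-Glo luminescence after 15 min RT; DMSO/empty-well normalization; AUC plus Z-AUC (mean-centered within each line).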
On to `O=C(CCCCCCC(=O)N/N=C/c1ccc(N(c2ccccc2)c2ccccc2)cc1)NO`, for which the Potency was 7420 nM (active).
For the molecule `Nc1nc(F)nc2c1ncn2[C@@H]1O[C@H](COP(=O)(O)O)[C@@H](O)[C@@H]1O`, the Potency is 3720 nM (active).
As for `COc1cc2ncn(-c3cc(OCc4ccccc4C(F)(F)F)c(C(N)=O)s3)c2cc1OC`, the Potency is 1860 nM (active).
The term viability denotes a read-out of living cells in per cent, often relative to untreated cells. For the molecule `COc1cc(-c2cn(C)c(=O)c3cnccc23)cc(OC)c1CN(C)C`, the viability was 106%.
Take `CC(C)C(=O)OCC(=O)[C@@]12O[C@H](C3CCCCC3)O[C@@H]1C[C@H]1[C@@H]3CCC4=CC(=O)C=C[C@]4(C)[C@H]3[C@@H](O)C[C@@]12C`: the viability is 102%.
For `COc1cc2c3c(n(CCCn4ccnc4)c(=O)c2cc1OC)-c1cc2c(cc1C3=O)OCO2`, the Potency is 37.2 nM (active).
Consider `CC#CC(=O)N1CC[C@@H](n2c(=O)n(-c3ccc(Oc4ccccc4)cc3)c3c(N)ncnc32)C1`, for which the viability is 83.2%.
In the case of `CC(=O)Nc1cc(Oc2ccc3c(nc(Nc4ccc(F)cc4F)n3C)c2C)ccn1`, the Potency was 209 nM (active).
With `O=C(O)CNC(=O)c1ncc(-c2cccc(Cl)c2)cc1O`, the viability is 110%.
For the molecule `COc1nnc2ccc(N3CCC(c4ccc(OCCN5CCN(C)C(=O)[C@H]5C)cc4)CC3)nn12`, the Potency was 148 nM (active).
As for `CCC(C)CNCC(=O)N1CCc2sccc2C1c1cccc(C)n1` (configuration not stated), the viability is 95.4%.
With `C=C1C[C@@H]2CC[C@@]34C[C@H]5O[C@H]6[C@@H](O3)[C@H]3O[C@H](CC[C@@H]3O[C@H]6[C@H]5O4)CC(=O)C[C@@H]3[C@@H](OC)[C@@H](C[C@H](O)CN)O[C@H]3C[C@H]3O[C@@H](CC[C@@H]1O2)C[C@@H](C)C3=C`, the Potency was 152 nM (active).

The values are drawn from PubChem BioAssay (NCATS).
